Source: PubChem BioAssay AID1209 (Sanford-Burnham Center for Chemical Genomics, 2008)
Hit rate of the full screen: of about 190,000 compounds, about 810 (0.43%) were called active. Rule as the data show it: active = inhibition above about 50%; inactive = the rest. Many of the other results were omitted from the sample, so actives are more common in it than they were.

Target: Mannose-6-phosphate isomerase (Homo sapiens) (UniProt P34949)
Assay: inhibitors of human PMI, primary screen, biochemical, fluorescence intensity, coupled assay (AID 1209);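 also: plate controls were DMSO vehicle for no effect and wells lacking substrate for full effect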
Conditions: purified PMI enzyme, at 20 µM, stronger effect = higher value

Chain of Mannose-6-phosphate isomerase (Homo sapiens) (P34949 whole entry, looked up): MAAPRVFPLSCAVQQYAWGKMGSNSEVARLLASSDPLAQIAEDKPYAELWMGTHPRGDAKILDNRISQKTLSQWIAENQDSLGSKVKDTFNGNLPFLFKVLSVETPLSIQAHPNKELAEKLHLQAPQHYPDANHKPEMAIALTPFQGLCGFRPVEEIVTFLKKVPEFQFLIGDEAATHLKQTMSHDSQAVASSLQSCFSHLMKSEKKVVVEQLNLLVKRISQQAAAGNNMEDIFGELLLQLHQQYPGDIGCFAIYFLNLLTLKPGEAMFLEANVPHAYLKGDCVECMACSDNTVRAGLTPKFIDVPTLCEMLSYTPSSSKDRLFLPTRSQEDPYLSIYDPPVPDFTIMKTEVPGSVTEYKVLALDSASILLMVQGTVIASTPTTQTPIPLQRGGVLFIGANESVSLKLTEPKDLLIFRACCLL

| SMILES | inhibition |
| --- | --- |
| CCc1onc(C)c1C(=O)O | -13.1% (inactive) |
| Oc1ccc(-c2nc(-c3ccc(O)c(O)c3)cs2)cc1 | 54.3% (active) |
| Cc1ccc(C)c(N2C(=N)S/C(=C\c3ccc(-c4ccccc4C(=O)O)o3)C2=O)c1 | 18.5% (inactive) |
| CCc1c(C)sc(NC(=O)C2CCCCC2C(=O)O)c1C(N)=O (stereo not drawn) | 72.1% (active) |
| CC(C)c1nc(CN2CCCCC2)cc(=O)[nH]1 | 8.6% (inactive) |
| CCOc1ccc(C(O)C(CN2CCOCC2)c2ccccc2)cc1 (stereo not drawn) | -4.1% (inactive) |
| Cc1ccccc1CNC(=O)Cc1cccs1 | 2% (inactive) |
| Cn1cnc2ccc([N+](=O)[O-])cc2c1=O | -6% (inactive) |
| COc1cccc(C=Nc2cc(C)on2)c1O | 13.5% (inactive) |
| CCCSc1nnc2[nH]c(=O)cc(N)n12 | -1.4% (inactive) |
| O=C(CC1C(=O)NC2CCCCC2N1C(=O)c1ccc(F)cc1)Nc1ccccc1 (stereo not drawn) | 0.9% (inactive) |
| Cc1ccc(Cn2c(=O)sc3ccccc3c2=O)cc1 | 18.9% (inactive) |
| O=C1N2CCCc3cccc(c32)C12Nc1ccccc1S2 (stereo not drawn) | 22.1% (inactive) |
| COc1ccc(N(C)C(=O)Nc2ccc3nsnc3c2)cc1 | 58.7% (active) |
| COc1ccccc1OCCOCCOc1ccc(C)cc1Br | 11.4% (inactive) |
| FC(F)(F)c1cnc(/C=C/Nc2ccccc2Cl)c(Cl)c1 | 12.3% (inactive) |
| CN=c1scc(C)n1/N=C/c1ccc(O)cc1O | -4% (inactive) |
| COC(=O)C(C(=O)OC)c1ccc(-n2cccc2)cc1 | 11% (inactive) |
| CN(Cc1ccno1)Cc1cn(C)nc1-c1ccc(Oc2ccccc2)cc1 | 26.3% (inactive) |
| Cc1ccc(C(=O)OCC(=O)Nc2sc3c(c2C#N)CCCC3)cc1NC(=O)c1ccco1 | 1.3% (inactive) |
| CCOC(=O)c1cc2sccc2n1CC(=O)Nc1ccc(OC)cc1OC | 16% (inactive) |
| O=C1/C(=C/Nc2ccc3c(c2)OCO3)CCc2ccccc21 | 96.4% (active) |
| Cc1ccc(S(=O)(=O)NCCOc2nc(N(C)C)nc(N3CCOCC3)n2)cc1 | 16.3% (inactive) |
